Experimental data reported in PubChem BioAssay (EPA / NIEHS).
Activity calls are given as the source filed them. The calls were made as follows: active = hit-call score of the fitted dose curve at least 0.9, where 1 is the maximum; inactive = score below 0.9.

Legend:
Conditions in all cases: mRNA level, 48 h; actives raise or lower the signal
[1] = read-out: Tumor necrosis factor receptor superfamily member 6 (Homo sapiens) (UniProt P25445); assay: LTEA_HepaRG_FAS: Life Technologies and Expression Analysis (LTEA) Assay for Fas cell surface death receptor (FAS) using HepaRG (AID 2283447)
Outline: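 Differentiated HepaRG cells in serum-free induction medium were exposed 48 h to 8 half-log concentrations up to 100 uM in 0.5% DMSO, in duplicate. FAS mRNA was measured by qRT-PCR normalised to ACTB, GAPDH and POLR2A; bidirectional fit versus DMSO.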

[2] = read-out: Fatty acid synthase (Homo sapiens) (UniProt P49327); assay: LTEA_HepaRG_FASN: Life Technologies and Expression Analysis (LTEA) Assay for Fatty Acid Synthase (FASN) using HepaRG (AID 2283448);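 as to AC50: differentiated human HepaRG liver cells in serum-free induction medium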
Outline: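 In human HepaRG cultures, 48 h chemical exposure (up to 100 uM, 0.5% DMSO) preceded TaqMan qRT-PCR of FASN.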

[3] = read-out: Cyclin D2 (CCND2), CCND2 (gene 894); assay: LTEA_HepaRG_CCND2: Life Technologies and Expression Analysis (LTEA) Assay for Cyclin D2 (CCND2) using HepaRG (AID 2283449);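 also: CCND2 transcript measured by TaqMan qRT-PCR and normalised to three housekeeping genes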
Outline: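 HepaRG, 48 h dosing, 8-pt half-log curve from 100 uM, 0.5% DMSO; duplicate wells. Readout: CCND2 transcript by microfluidic qRT-PCR, housekeeping-normalised; bidirectional fit vs DMSO baseline.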

[4] = read-out: Cyclin Dependent Kinase Inhibitor 1A (CDKN1A), CDKN1A (gene 1026); assay: LTEA_HepaRG_CDKN1A: Life Technologies and Expression Analysis (LTEA) Assay for Cyclin Dependent Kinase Inhibitor 1A (CDKN1A) using HepaRG (AID 2283450)
Outline: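 HepaRG, 48 h dosing, 8-pt half-log series from 100 uM top, 0.5% DMSO vehicle, duplicates. Readout: TaqMan qRT-PCR of CDKN1A transcript, housekeeping-normalized (ACTB, GAPDH, POLR2A). Up/down curve fit relative to DMSO.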

[5] = read-out: Cyclin D1 (CCND1), CCND1 (gene 595); assay: LTEA_HepaRG_CCND1: Life Technologies and Expression Analysis (LTEA) Assay for Cyclin D1 (CCND1) using HepaRG (AID 2283451);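 as to AC50: differentiated human HepaRG liver cells in serum-free induction medium; TaqMan qRT-PCR transcript level normalised to ACTB GAPDH and POLR2A housekeeping genes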
Outline: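 qRT-PCR (Fluidigm 96.96 array) read-out of transcript level, housekeeping-normalized (ACTB/GAPDH/POLR2A). HepaRG cells, 48 h chemical exposure, 8-point half-log series from 100 uM, 0.5% DMSO vehicle; gain or loss relative to DMSO baseline.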

[6] = read-out: catalase (CAT), CAT (gene 847); assay: LTEA_HepaRG_CAT: Life Technologies and Expression Analysis (LTEA) Assay for catalase (CAT) using HepaRG (AID 2283452)
Outline: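 HepaRG cells in serum-free induction medium, 0.5% DMSO vehicle, exposed 48 h in duplicate over 8 half-log concentrations from 100 uM. CAT mRNA measured by qRT-PCR, normalized to ACTB, GAPDH, POLR2A; bidirectional fit versus DMSO.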

[7] = read-out: flavin-containing dimethylaniline monooxygenases 3 (FMO3), FMO3 (gene 2328); assay: LTEA_HepaRG_FMO3: Life Technologies and Expression Analysis (LTEA) Assay for flavin-containing dimethylaniline monooxygenases 3 (FMO3) using HepaRG (AID 2283453);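 as to AC50: differentiated human HepaRG liver cells in serum-free induction medium; FMO3 transcript by TaqMan qRT-PCR normalized to ACTB GAPDH and POLR2A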
Outline: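 Eight-point concentration-response in serum-free HepaRG cultures (top 100 uM, 0.5% DMSO, 48 h). Read-out: FMO3 mRNA level normalized to three endogenous control genes, fitted bidirectionally versus vehicle.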

[8] = read-out: Cytochrome P450 (CYP1A1), CYP1A1 (gene 1543); assay: LTEA_HepaRG_CYP1A1: Life Technologies and Expression Analysis (LTEA) Assay for Cytochrome P450 (CYP1A1) using HepaRG (AID 2283454)
Outline: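 qRT-PCR read-out: CYP1A1 transcript normalized to three housekeeping genes, fitted bidirectionally against 0.5% DMSO vehicle baseline. Human HepaRG cells, 48 h chemical exposure, 8-point half-log series topping at 100 uM.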

[9] = read-out: CFLAR gene, CFLAR (gene 8837); assay: LTEA_HepaRG_CFLAR: Life Technologies and Expression Analysis (LTEA) Assay for CFLAR gene using HepaRG (AID 2283455)
Outline: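 qRT-PCR read-out (Fluidigm/TaqMan) of CFLAR mRNA, normalized to three housekeeping genes, in differentiated human HepaRG cells after 48 h chemical exposure; 8-point half-log series from 100 uM in 0.5% DMSO; bidirectional curve fitting versus DMSO.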

[10] = read-out: Forkhead box O1 (FOXO1), FOXO1 (gene 2308); assay: LTEA_HepaRG_FOXO1: Life Technologies and Expression Analysis (LTEA) Assay for Forkhead box O1 (FOXO1) using HepaRG (AID 2283456)
Outline: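 HepaRG, 48 h exposure, 8-pt half-log series from 100 uM in 0.5% DMSO, duplicates; Fluidigm qRT-PCR mRNA, housekeeping-normalised; bidirectional fit vs DMSO baseline.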

Chain of Fatty acid synthase (Homo sapiens) (P49327 whole entry, looked up): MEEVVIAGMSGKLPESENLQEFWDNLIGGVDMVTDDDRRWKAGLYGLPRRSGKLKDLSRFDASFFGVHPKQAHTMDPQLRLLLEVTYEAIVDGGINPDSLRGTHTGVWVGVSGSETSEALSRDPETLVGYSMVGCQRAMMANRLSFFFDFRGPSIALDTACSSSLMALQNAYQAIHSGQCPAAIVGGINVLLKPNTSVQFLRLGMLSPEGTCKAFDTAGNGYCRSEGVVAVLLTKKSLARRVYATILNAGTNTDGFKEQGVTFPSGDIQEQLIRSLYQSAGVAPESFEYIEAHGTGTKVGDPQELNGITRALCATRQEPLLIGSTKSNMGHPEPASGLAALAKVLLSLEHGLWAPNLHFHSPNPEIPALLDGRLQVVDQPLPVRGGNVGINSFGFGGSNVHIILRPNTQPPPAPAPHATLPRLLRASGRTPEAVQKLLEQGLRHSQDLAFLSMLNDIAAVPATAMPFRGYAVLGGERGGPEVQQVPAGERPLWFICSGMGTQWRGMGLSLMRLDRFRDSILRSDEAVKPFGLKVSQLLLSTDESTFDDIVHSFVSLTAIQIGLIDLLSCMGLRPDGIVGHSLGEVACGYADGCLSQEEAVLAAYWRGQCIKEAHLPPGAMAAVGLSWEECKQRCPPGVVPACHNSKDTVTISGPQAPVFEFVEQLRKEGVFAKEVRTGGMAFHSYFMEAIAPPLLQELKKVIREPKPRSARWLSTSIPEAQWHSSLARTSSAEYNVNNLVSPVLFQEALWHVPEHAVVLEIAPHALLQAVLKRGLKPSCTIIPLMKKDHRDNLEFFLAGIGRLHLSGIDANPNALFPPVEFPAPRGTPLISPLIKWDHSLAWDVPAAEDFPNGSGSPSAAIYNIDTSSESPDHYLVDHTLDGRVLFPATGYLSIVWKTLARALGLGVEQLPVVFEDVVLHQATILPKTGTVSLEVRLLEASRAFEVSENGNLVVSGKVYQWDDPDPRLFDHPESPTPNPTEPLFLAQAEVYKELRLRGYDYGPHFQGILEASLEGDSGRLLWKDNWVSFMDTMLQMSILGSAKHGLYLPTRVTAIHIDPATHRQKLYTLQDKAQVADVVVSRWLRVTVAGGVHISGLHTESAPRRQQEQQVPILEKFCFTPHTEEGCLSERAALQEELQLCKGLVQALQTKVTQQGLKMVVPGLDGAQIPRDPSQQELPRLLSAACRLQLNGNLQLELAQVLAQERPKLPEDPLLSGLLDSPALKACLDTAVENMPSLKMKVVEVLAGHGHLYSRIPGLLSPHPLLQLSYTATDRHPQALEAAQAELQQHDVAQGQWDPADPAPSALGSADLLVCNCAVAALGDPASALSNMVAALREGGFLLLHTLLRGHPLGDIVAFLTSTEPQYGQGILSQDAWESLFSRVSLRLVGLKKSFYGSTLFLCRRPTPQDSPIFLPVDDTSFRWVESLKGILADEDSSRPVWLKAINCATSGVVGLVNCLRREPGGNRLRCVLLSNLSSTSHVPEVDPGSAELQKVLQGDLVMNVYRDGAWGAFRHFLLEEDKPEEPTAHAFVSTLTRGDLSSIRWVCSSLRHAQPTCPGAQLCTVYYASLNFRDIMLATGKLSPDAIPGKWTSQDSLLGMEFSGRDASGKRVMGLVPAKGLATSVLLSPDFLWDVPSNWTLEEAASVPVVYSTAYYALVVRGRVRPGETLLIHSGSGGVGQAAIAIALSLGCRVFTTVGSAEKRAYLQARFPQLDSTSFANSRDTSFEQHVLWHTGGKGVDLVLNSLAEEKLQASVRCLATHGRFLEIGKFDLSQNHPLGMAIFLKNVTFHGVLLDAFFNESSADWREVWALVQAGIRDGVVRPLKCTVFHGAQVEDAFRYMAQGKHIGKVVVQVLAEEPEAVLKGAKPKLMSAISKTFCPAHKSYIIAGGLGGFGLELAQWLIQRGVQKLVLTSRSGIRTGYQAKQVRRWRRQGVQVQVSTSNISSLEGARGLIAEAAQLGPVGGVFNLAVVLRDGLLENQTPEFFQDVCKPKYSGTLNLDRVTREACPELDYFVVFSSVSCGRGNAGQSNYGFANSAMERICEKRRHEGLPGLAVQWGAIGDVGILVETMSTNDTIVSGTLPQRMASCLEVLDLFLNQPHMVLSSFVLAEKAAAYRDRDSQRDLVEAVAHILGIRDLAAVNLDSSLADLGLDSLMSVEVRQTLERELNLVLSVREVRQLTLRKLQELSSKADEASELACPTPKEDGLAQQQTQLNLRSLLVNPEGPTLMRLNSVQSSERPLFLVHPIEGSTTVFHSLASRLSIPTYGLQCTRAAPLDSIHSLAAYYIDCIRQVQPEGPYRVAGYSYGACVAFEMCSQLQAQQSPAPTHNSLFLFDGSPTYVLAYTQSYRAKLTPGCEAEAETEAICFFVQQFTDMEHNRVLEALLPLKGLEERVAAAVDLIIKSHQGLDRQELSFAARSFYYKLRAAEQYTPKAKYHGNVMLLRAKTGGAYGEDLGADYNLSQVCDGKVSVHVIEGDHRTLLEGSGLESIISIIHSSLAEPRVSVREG

C[C@](N)(Cc1ccc(O)c(O)c1)C(=O)O
outcome [1]: inactive | outcome [2]: inactive | outcome [3]: inactive | outcome [4]: inactive | outcome [5]: inactive | outcome [6]: inactive | outcome [7]: inactive | AC50 [8]: 71.6 µM (active) | outcome [9]: inactive | outcome [10]: inactive

Cn1c(=O)cc(Oc2ccc(F)cc2F)c2cnc(NCC(C)(C)O)nc21
outcome [1]: inactive | outcome [2]: inactive | outcome [3]: inactive | outcome [4]: inactive | AC50 [5]: 17 µM (active) | outcome [6]: inactive | outcome [7]: inactive | AC50 [8]: 11.9 µM (active) | outcome [9]: inactive | outcome [10]: inactive

COc1ccc(-n2nc(C(F)F)cc2-c2ccc(S(C)=O)cc2)cc1 (stereo not given)
outcome [1]: inactive | outcome [2]: inactive | outcome [3]: inactive | outcome [4]: inactive | outcome [5]: inactive | outcome [6]: inactive | outcome [7]: inactive | AC50 [8]: 60.3 µM (active) | outcome [10]: inactive

COc1ccc2sc(C(=O)Nc3nnn[nH]3)c(OC(C)C)c2c1
AC50 [1]: 63.8 µM (active) | AC50 [2]: 89.1 µM (active) | outcome [3]: inactive | AC50 [4]: 50 µM (active) | AC50 [5]: 13.1 µM (active) | AC50 [6]: 81.3 µM (active) | AC50 [7]: 10.9 µM (active) | AC50 [8]: 35.3 µM (active) | AC50 [9]: 25.2 µM (active) | AC50 [10]: 19.9 µM (active)

CC(=O)c1ccc2c(c1)[C@H](NC(=O)c1ccc(F)cc1)[C@@H](O)C(C)(C)O2
outcome [1]: inactive | outcome [2]: inactive | outcome [3]: inactive | outcome [4]: inactive | outcome [5]: inactive | outcome [6]: inactive | outcome [7]: inactive | outcome [8]: inactive | outcome [9]: inactive | outcome [10]: inactive

CC(O)CN(CCN(CC(C)O)CC(C)O)CC(C)O (stereo not given)
outcome [1]: inactive | AC50 [2]: 12.4 µM (active) | outcome [3]: inactive | outcome [4]: inactive | AC50 [5]: 12.5 µM (active) | outcome [6]: inactive | outcome [7]: inactive | AC50 [8]: 50 µM (active) | outcome [9]: inactive | outcome [10]: inactive

O=C(CCCCCCCCc1cccnc1)N1CCC(C=C(c2ccccc2)c2ccccc2)CC1
AC50 [1]: 50 µM (active) | AC50 [2]: 50 µM (active) | outcome [3]: inactive | AC50 [4]: 27 µM (active) | outcome [5]: inactive | AC50 [6]: 22.5 µM (active) | AC50 [7]: 29.6 µM (active) | AC50 [8]: 32.6 µM (active) | outcome [9]: inactive | AC50 [10]: 12.4 µM (active)

CNCc1ccc(NC(=O)c2c[nH]c3c2C(=O)CCC3)cc1
outcome [1]: inactive | outcome [2]: inactive | outcome [3]: inactive | outcome [4]: inactive | outcome [5]: inactive | outcome [6]: inactive | outcome [7]: inactive | AC50 [8]: 73.8 µM (active) | outcome [9]: inactive | outcome [10]: inactive

CCCCCCc1ccc(O)cc1O
outcome [1]: inactive | outcome [2]: inactive | outcome [3]: inactive | outcome [4]: inactive | outcome [5]: inactive | outcome [6]: inactive | outcome [7]: inactive | AC50 [8]: 77.7 µM (active) | outcome [10]: inactive

CC1=CC(=O)CC(C)(C)C1
outcome [1]: inactive | outcome [2]: inactive | outcome [3]: inactive | outcome [4]: inactive | outcome [5]: inactive | outcome [6]: inactive | outcome [7]: inactive | outcome [8]: inactive | outcome [9]: inactive | outcome [10]: inactive

O=P(OC(CCl)CCl)(OC(CCl)CCl)OC(CCl)CCl
AC50 [1]: 0.232 µM (active) | AC50 [2]: 50 µM (active) | outcome [3]: inactive | AC50 [4]: 90.8 µM (active) | outcome [5]: inactive | AC50 [6]: 50 µM (active) | AC50 [7]: 63.8 µM (active) | AC50 [8]: 13.1 µM (active) | outcome [9]: inactive | outcome [10]: inactive

Cc1ccc(C)c(O)c1
outcome [1]: inactive | outcome [2]: inactive | outcome [3]: inactive | outcome [4]: inactive | outcome [5]: inactive | outcome [6]: inactive | outcome [7]: inactive | AC50 [8]: 51.2 µM (active) | outcome [9]: inactive | outcome [10]: inactive

Clc1nc(Cl)c(Cl)c(Cl)c1Cl
outcome [1]: inactive | outcome [2]: inactive | outcome [3]: inactive | outcome [4]: inactive | outcome [5]: inactive | outcome [6]: inactive | outcome [7]: inactive | AC50 [8]: 74.4 µM (active) | outcome [9]: inactive | outcome [10]: inactive

O=C1CCC(N2C(=O)c3ccccc3C2=O)C(=O)N1 (stereo not given)
outcome [1]: inactive | outcome [2]: inactive | outcome [3]: inactive | outcome [4]: inactive | outcome [5]: inactive | outcome [6]: inactive | outcome [7]: inactive | AC50 [8]: 67.7 µM (active) | outcome [10]: inactive

O=C(OC[C@H]1O[C@@H](OC(=O)c2cc(O)c(O)c(OC(=O)c3cc(O)c(O)c(O)c3)c2)[C@H](OC(=O)c2cc(O)c(O)c(OC(=O)c3cc(O)c(O)c(O)c3)c2)[C@@H](OC(=O)c2cc(O)c(O)c(OC(=O)c3cc(O)c(O)c(O)c3)c2)[C@@H]1OC(=O)c1cc(O)c(O)c(OC(=O)c2cc(O)c(O)c(O)c2)c1)c1cc(O)c(O)c(OC(=O)c2cc(O)c(O)c(O)c2)c1
AC50 [1]: 7.03 µM (active) | AC50 [2]: 15.2 µM (active) | outcome [3]: inactive | outcome [4]: inactive | outcome [5]: inactive | AC50 [6]: 15.2 µM (active) | AC50 [7]: 9.23 µM (active) | AC50 [8]: 9.36 µM (active) | outcome [10]: inactive

CC[C@H]1OC(=O)[C@H](C)[C@@H](O[C@H]2C[C@@](C)(OC)[C@@H](O)[C@H](C)O2)[C@H](C)[C@@H](O[C@@H]2O[C@H](C)C[C@H](N(C)C)[C@H]2O)[C@](C)(O)C[C@@H](C)C(=O)[C@H](C)[C@@H](O)[C@]1(C)O
outcome [1]: inactive | outcome [2]: inactive | outcome [3]: inactive | outcome [4]: inactive | outcome [5]: inactive | outcome [6]: inactive | outcome [7]: inactive | AC50 [8]: 53.9 µM (active) | outcome [9]: inactive | outcome [10]: inactive

CCNc1ccccc1
outcome [1]: inactive | outcome [2]: inactive | outcome [3]: inactive | outcome [4]: inactive | outcome [5]: inactive | outcome [6]: inactive | outcome [7]: inactive | AC50 [8]: 9.94 µM (active) | outcome [9]: inactive | outcome [10]: inactive

CC(C)CCCCCCOC(=O)c1ccc(C(=O)OCCCCCCC(C)C)c(C(=O)OCCCCCCC(C)C)c1
outcome [1]: inactive | outcome [2]: inactive | outcome [3]: inactive | outcome [4]: inactive | outcome [5]: inactive | outcome [6]: inactive | outcome [7]: inactive | AC50 [8]: 50 µM (active) | outcome [9]: inactive | outcome [10]: inactive

Fc1ccccc1[C@@H](F)COC1CCC(Nc2ncnc3[nH]ncc23)CC1 (stereo not given in full)
outcome [1]: inactive | AC50 [2]: 50 µM (active) | outcome [3]: inactive | AC50 [4]: 31.8 µM (active) | AC50 [5]: 86.4 µM (active) | AC50 [6]: 37.3 µM (active) | AC50 [7]: 31.9 µM (active) | AC50 [8]: 94.7 µM (active) | AC50 [10]: 82.1 µM (active)

O=c1n(CC2CO2)c(=O)n(CC2CO2)c(=O)n1CC1CO1 (stereo not given)
AC50 [1]: 89.1 µM (active) | outcome [2]: inactive | outcome [3]: inactive | AC50 [4]: 58.7 µM (active) | outcome [5]: inactive | outcome [6]: inactive | outcome [7]: inactive | outcome [8]: inactive | outcome [9]: inactive | outcome [10]: inactive
